From the OligoGym collection come the findings set out here.
Also: reference of the scale not given here.

In the first experiment the target is SNRNP70. Description: pooled miR-30 sensor sort-seq; sequence = guide strand. The settings on record: shRNA.
Consider TCCTCTTCTGGTACCACCGAGG, for which the sensor-assay potency score (higher = more potent) was -1.82.
For the sequence TTAAGCTCTGTCTCCACTTCTT, the sensor-assay potency score (higher = more potent) was -0.388.
As for AATCTTCTTGCCATCTGCGTGT, the sensor-assay potency score (higher = more potent) is -0.116.

The target of another experiment is SNRPD1. The experiment is described as above. The settings on record: shRNA.
TAGATTTCACCTTAGGTTCAAC: the sensor-assay potency score (higher = more potent) is -0.589.
TTCAACATCCACAAGTAGTGTA: the sensor-assay potency score (higher = more potent) was determined as 0.419.
TCATGCTGACATCCACACCTGT returned a sensor-assay potency score (higher = more potent) of -0.408.
Take TACAGGTTCTCTGTTCTTCAGG: the sensor-assay potency score (higher = more potent) was -0.643.
Turning to TATCCAGAGGTAAACTGTCTGG, the sensor-assay potency score (higher = more potent) is -1.01.
In turn, TCAACATCCACAAGTAGTGTAT yielded a sensor-assay potency score (higher = more potent) of -0.261.
As for TTCTCTGTTCTTCAGGGTCATT, the sensor-assay potency score (higher = more potent) is -1.71.
In turn, TCTGGTAGAATAAAATACCGAA displayed a sensor-assay potency score (higher = more potent) of 0.138.
Still for that read-out and setting: in the case of TAGAATAAAATACCGAATGTTA it was -0.767; in that of TTAAGATGTGTATTCATGCTGA, -0.136; in that of TGTGATTGTTCCATGGACCTGT, 1.16.
For the sequence TCTTCCTGCAACAGCTTCCCTT, the sensor-assay potency score (higher = more potent) was -1.09.

Another experiment addresses SNTG1. The experiment is described as above. The conditions noted are these: shRNA.
TGAAGCACTGTTTCCGTCGGTC registered a sensor-assay potency score (higher = more potent) of -0.425.
Same read-out and setting: with TTTAATATTGTGCTTTGTGAGA the figure was -0.565.
Sequence TTATCTGTAGAATTGCATCTCC displayed a sensor-assay potency score (higher = more potent) of 0.36.
As to TAGGTCTTGCACTGTATCCGTT, the sensor-assay potency score (higher = more potent) is -0.173.
Take TAATGTGTCTGTATTGTTGGGA: the sensor-assay potency score (higher = more potent) stood at 0.882.
TAGCACACATGCATAGGTCTTG: the sensor-assay potency score (higher = more potent) came to 0.196.
Consider TTGTCTTCTGATGGTCACCGTT, for which the sensor-assay potency score (higher = more potent) was -1.02.
Same read-out and setting: with TGACTTTCTAGCACACATGCAT the figure was -0.281.
As to TTGCTCGTGGTAGCAGAGCTGG, the sensor-assay potency score (higher = more potent) was -1.52.
On the same count and under the same terms, with TTTGTTGCAGCATCAAAGCAGA the figure was -0.518; with TTAGAGTCACTTCTTCTCCAGC, -1; with TTGGAGCACATGCACAATCTTC, -1.22.

The target of the next experiment is SNX19. The experiment is described as above. The conditions noted are these: shRNA.
Regarding TTAATATACAGCACTTCCCTGT, the sensor-assay potency score (higher = more potent) amounted to 0.105.
Sequence TAGATCTGGTTTCTCCTCCAGA yielded a sensor-assay potency score (higher = more potent) of -0.172.
On to TGAACTTTCGTAGATCTGGTTT, for which the sensor-assay potency score (higher = more potent) was -0.266.
As for TACTTCACAGTATAGAGTGTGT, the sensor-assay potency score (higher = more potent) is -0.265.
Regarding TAACTCTACTTCCCTGACCTGG, the sensor-assay potency score (higher = more potent) was -0.776.
TGAGGTGACAGCTCGATCCAGC returned a sensor-assay potency score (higher = more potent) of 0.362.
TTATTGAGGTGACAGCTCGATC registered a sensor-assay potency score (higher = more potent) of -1.16.
In the case of TACTCTGTCACTGTCCATGTTT, the sensor-assay potency score (higher = more potent) is -0.134.
TAAAGGACTGATTATAACCGTA showed a sensor-assay potency score (higher = more potent) of -0.44.
On the same count and under the same terms, with TTCTACTCTGTCACTGTCCATG the figure was -0.887.
On the same count and under the same terms, in the case of TTTCTTCACACATCCCACCCAA it was -0.125; in that of TTTCCAGTAACTTTGTCTGTTT, -0.546.
